Our source for the composite z-score, z-score and composite Z-score values is PubChem BioAssay.

Calls of active or inactive are those of the source.

Test [1] concerns Human papillomavirus type 1a protein E7 (residues 44-93). Briefly: HPV1a E7 fragment binders on microarrays, primary screen, biochemical, small-molecule microarray, residues 44-93, 635 nm fluorescence (AID 1108).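 Note: E7 fragment applied at 1 µg/mL in TBST for 1 h at 4 C; score combines spot fluorescence with its signal to noise ratio.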 As to conditions: small-molecule microarray binding, fluorescence 635 nm; higher = more signal.
Test [2] is described as follows: modulators of HCV replicon luciferase signal, primary screen, HCV replication inhibitor project, Huh7 cells, luciferase reporter (AID 1109).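 Note: huh7 hepatoma cells harbouring a luciferase neomycin HCV replicon reporter; luciferase luminescence as measure of HCV replicon replication; test concentration not given here.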 As to conditions: 48 h, higher = more signal. For orientation: In antiviral work, replicon cells carry a viral genome segment that copies itself.
The target in test [3] is Left-right determination factor 2 (Homo sapiens) (UniProt O00292). Briefly: LEFTY2 binders on small-molecule microarrays, primary screen, biochemical, small-molecule microarray, 635 nm fluorescence scan (AID 1110). Conditions: LEFTY2 binding, higher = more signal.
Chain of Left-right determination factor 2 (Homo sapiens) (O00292 whole entry, looked up): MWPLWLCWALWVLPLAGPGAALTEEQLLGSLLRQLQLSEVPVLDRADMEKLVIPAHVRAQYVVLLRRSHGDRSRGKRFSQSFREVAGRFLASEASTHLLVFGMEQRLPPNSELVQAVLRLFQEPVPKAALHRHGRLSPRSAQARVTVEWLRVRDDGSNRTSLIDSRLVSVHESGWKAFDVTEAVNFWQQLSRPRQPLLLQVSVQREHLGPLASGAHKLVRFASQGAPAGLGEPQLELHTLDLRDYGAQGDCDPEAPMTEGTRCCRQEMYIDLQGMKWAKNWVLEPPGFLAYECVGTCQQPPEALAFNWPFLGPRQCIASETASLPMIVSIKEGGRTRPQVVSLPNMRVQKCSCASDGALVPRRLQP
The target of test [4] is Calmodulin-1 (Homo sapiens) (UniProt P0DP23). In words: CALM1 binders on microarrays, EGTA buffer, profiling panel, biochemical, small-molecule microarray, Cy5-labelled CALM1 (AID 1111).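 Note: labelled calmodulin applied in Tris saline Tween buffer holding calcium plus EGTA and DTT.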 Conditions: Cy5-CALM1 binding fluorescence, higher = more signal.
For test [5] the target is unchanged. In words: calcium-bound CALM1 binders on microarrays, profiling panel, artefact control for SMM control-protein annotation, biochemical, small-molecule microarray, Cy5-labelled CALM1, plus calcium (AID 1112).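 Note: score merges spot fluorescence with signal to noise from triplicate slides.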 Conditions: Cy5-CALM1 binding fluorescence, higher = more signal.
Test [6] is described as follows: small-molecule microarray binders of probe aWnt5a, primary screen, biochemical, biotinylated probe, 635/667 nm fluorescence (AID 1113).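 Note: score merges 667 nm fluorescence intensity with signal-to-noise per printed feature.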 Conditions: higher = more signal.
Test [7] in a line: small-molecule microarray binders of probe aShh, primary screen, biochemical, biotinylated probe, 635/667 nm fluorescence (AID 1114).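 Note: probe is biotin-labelled aShh protein from a stem cell growth factor screen; measures binding of labelled protein to compounds printed on the slide; score merges feature fluorescence at 667 nm with signal-to-noise.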 Conditions: higher = more signal.
Test [8] is described as follows: small-molecule microarray binders of probe aNog, primary screen, biochemical, biotinylated probe, 635/667 nm fluorescence (AID 1115).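 Note: probe is biotinylated aNog protein used at 0.15 µg/mL for 1 h at 4 C; z-score combines 667 nm fluorescence of each spot with its signal to noise.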 As to conditions: higher = more signal.
Test [9] has as its target Torsin-1A-interacting protein 1 (Homo sapiens) (UniProt Q5JTV8). Briefly: LAP1 binders from COS7 cell lysate, primary screen, small-molecule microarray, 635/667 nm fluorescence (AID 1116). Conditions: COS7-hLAP1 lysate binding, 635 nm fluorescence, higher = more signal.
For test [10], the target named is Alpha-bungarotoxin (Bungarus multicinctus) (UniProt P60615). Briefly: alpha-bungarotoxin binders on microarray, profiling panel, artefact control for SMM control protein annotation, biochemical, small-molecule microarray, Alexa647 label, 635/667 nm fluorescence (AID 1117). Conditions: alpha-BTX-A647 binding fluorescence, higher = more signal.
Chain of Alpha-bungarotoxin (Bungarus multicinctus) (P60615 whole entry, looked up): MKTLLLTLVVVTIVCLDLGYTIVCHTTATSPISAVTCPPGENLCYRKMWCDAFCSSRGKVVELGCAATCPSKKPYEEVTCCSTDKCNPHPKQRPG
A further test deals with Albumin (Bos taurus) (UniProt P02769). Briefly: bovine serum albumin binders on microarray, profiling panel, artefact control for SMM control protein annotation, biochemical, small-molecule microarray, Alexa647 label, 635/667 nm fluorescence (AID 1118).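 Note: score merges 667 nm emission intensity and signal-to-noise per printed compound spot.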 As to conditions: BSA-A647 binding, fluorescence 635 nm, higher = more signal.
Chain of Albumin (Bos taurus) (P02769 whole entry, looked up): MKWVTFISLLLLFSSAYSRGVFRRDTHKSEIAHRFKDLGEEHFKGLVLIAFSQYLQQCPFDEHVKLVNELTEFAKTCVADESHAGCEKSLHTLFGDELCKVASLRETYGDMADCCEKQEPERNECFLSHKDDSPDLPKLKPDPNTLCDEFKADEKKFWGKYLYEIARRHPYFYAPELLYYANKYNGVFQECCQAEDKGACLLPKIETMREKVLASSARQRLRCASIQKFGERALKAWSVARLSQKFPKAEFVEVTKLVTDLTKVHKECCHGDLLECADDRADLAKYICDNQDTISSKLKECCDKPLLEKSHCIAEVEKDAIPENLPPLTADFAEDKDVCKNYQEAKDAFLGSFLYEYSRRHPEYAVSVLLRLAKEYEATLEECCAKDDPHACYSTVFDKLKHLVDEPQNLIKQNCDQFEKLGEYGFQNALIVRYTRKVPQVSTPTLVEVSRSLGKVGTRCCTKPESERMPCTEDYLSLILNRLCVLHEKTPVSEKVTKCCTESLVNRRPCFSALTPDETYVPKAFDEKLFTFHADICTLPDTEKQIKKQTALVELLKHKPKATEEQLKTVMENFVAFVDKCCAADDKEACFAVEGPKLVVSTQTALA
A short description of test [11]: small-molecule microarray binders of probe aXIP, primary screen, biochemical, NeuroSMM set, 635/667 nm fluorescence (AID 1119).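 Note: probe is the protein aXip251-270 applied at 1 µg/mL to compound-printed slides; binding of probe to printed compounds measured as 667 nm fluorescence plus signal to noise.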 As to conditions: higher = more signal, called active from +8 up or from −8 down.
Test [12] in a line: small-molecule binders of probe aNOTCH3, primary screen, biochemical, small-molecule microarray, 635/667 nm fluorescence (AID 1120).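 Note: probe is a biotin-tagged antibody raised against NOTCH3 rather than NOTCH3 protein; score merges spot fluorescence near 667 nm with spot signal to noise.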 As to conditions: higher = more signal.
A short description of test [13]: small-molecule binders of probe aNOTCH2, primary screen, biochemical, small-molecule microarray, 635/667 nm fluorescence (AID 1121).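 Note: score merges feature fluorescence read at 667 nm with its signal to noise.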 As to conditions: higher = more signal.
In test [14] the target is Carbonic anhydrase 2 (Homo sapiens) (UniProt P00918). Briefly: CAII small-molecule binders, profiling panel, biochemical, small-molecule microarray, Alexa647-labelled CAII (AID 1122). Conditions: CAII-A647 binding fluorescence, higher = more signal.
A short description of test [15]: COS7 lysate on small-molecule microarray, probe aHis, 635 nm (AID 1123).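 Note: z-score combines 667nm fluorescence intensity with signal-to-noise per printed compound spot.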 As to conditions: COS7 cell lysate, fluorescence, higher = more signal.
Test [16] is described as follows: compound binding in COS7 lysate, probe aLAP1, primary screen, cell lysate, small-molecule microarray (AID 1124).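 Note: lysate comes from COS7 cells expressing LAP1 and is applied at 0.3 µg/mL; score merges spot fluorescence near 667 nm with signal-to-noise over triplicate slides.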 Conditions: probe aLAP1, fluorescence, higher = more signal.
A further test relates to Sam68 (KHDRBS1). In words: Sam68 small-molecule binders, primary screen, biochemical, small-molecule microarray, 635 nm fluorescence (AID 1125).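 Note: score merges 667 nm channel intensity with signal to noise over triplicate slides.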 Conditions: small-molecule microarray binding, higher = more signal.
The subject of test [17] is Chordin-like protein 2 (CHRDL2). Briefly: CHRDL2 small-molecule binders, primary screen, biochemical, small-molecule microarray, 635 nm fluorescence (AID 1126).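 Note: printed compound slides probed with Chrdl2 protein at 4 µg/mL for 1 h at 4 C; score merges 667 nm emission intensity with signal to noise over three replicate slides.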 As to conditions: small-molecule microarray binding, fluorescence 635 nm; higher = more signal.
The target of test [18] is Concanavalin-A (Canavalia ensiformis) (UniProt P02866). In words: ConA small-molecule binders, primary screen, artefact control for SMM control protein annotation, biochemical, small-molecule microarray, Alexa647 label, 635 nm (AID 1127).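 Note: z combines 667 nm emission intensity with signal-to-noise across three replicate slides.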 As to conditions: ConA-A647 binding fluorescence, higher = more signal.
Chain of Concanavalin-A (Canavalia ensiformis) (P02866 whole entry, looked up): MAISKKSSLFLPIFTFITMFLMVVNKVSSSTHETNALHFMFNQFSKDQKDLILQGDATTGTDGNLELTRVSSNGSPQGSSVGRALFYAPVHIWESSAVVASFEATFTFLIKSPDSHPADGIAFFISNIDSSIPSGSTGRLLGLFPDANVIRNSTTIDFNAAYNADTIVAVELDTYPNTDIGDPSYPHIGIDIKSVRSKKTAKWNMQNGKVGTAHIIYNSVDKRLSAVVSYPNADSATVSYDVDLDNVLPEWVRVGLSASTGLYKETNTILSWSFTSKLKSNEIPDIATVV

Chain of Torsin-1A-interacting protein 1 (Homo sapiens) (Q5JTV8 whole entry, looked up): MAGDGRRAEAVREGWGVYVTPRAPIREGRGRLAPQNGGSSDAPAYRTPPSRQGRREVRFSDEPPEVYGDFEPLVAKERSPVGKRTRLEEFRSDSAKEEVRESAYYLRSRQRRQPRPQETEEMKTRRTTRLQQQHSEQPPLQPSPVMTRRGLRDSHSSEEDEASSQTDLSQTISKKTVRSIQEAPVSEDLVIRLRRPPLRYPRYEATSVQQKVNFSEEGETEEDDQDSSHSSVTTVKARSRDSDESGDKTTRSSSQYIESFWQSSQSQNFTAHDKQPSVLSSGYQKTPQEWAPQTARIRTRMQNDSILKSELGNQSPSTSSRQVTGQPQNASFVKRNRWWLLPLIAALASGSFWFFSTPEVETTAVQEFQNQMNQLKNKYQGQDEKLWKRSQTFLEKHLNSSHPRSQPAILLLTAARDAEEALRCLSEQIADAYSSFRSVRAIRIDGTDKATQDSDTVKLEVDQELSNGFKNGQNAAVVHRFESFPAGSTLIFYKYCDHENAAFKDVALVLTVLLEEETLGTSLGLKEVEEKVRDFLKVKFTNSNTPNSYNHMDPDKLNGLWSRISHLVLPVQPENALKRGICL

Regarding `CC(C)[C@H]1NC(=O)[C@@]23C(=O)N[C@@H](Cc4ccccc4)C2[C@H](C)[C@@]2(C)O[C@H]2C3/C=C/CCC/C=C/CNC(=O)[C@H](Cc2ccccc2)NC1=O` (stereo not given in full), the composite z-score is 1.41 in test [1]; -0.0883 in test [3]; -0.773 in test [4]; -0.806 in test [5]; -0.148 in [6]; -0.156 in test [7]. For the same molecule, the composite z-score is -0.455 in test [8]; -0.148 in [9]; -0.498 in test [10]; 0.347 with Albumin (Bos taurus); -0.213 in [12]; -0.131 in test [13]. Moreover, the composite z-score in test [14] is 0.427; in [15], 0.892; in [16] it was -0.0328; in the test with Sam68 (KHDRBS1), 0.86; in [17], 0.213; in test [18], -0.464. Besides, the z-score in test [2] was -0.565. Moreover, the composite Z-score in test [11] was -0.0159 (inactive).
For the molecule `Cc1ccccc1C(O)C1C=CC2C(=O)NC(=O)C2N1Nc1ccc(Cl)cc1Cl` (stereo not given), the composite z-score was -0.198 in [1]; -0.345 in [3]; 1.95 in test [4]; 1.13 in test [5]; -0.0405 in test [6]; 0.0796 in test [7]. The composite z-score was 0.879 in test [8]; 1.56 in [9]; 0.0072 in test [10]; 0.709 with Albumin (Bos taurus); -0.0653 in test [12]; -0.0453 in [13]. For the same molecule, the composite z-score in test [14] was determined as 0.558; in test [15] it was 2.4; in test [16], 1.1; with Sam68 (KHDRBS1), 0.965; in [17], 0.291; in test [18], 0.814. Also, the z-score in [2] is -0.595. Moreover, in test [11], the composite Z-score is 1.42 (inactive).
As to `COCC(=C=CC[C@H](O)c1cccc(OCCO)c1)C[C@H](O)COCc1ccccc1`, the composite z-score in [1] was 0.768; in [3], -0.35; in test [4] it was -0.238; in test [5], -0.135; in test [6], 0.0037; in [7] it was 0.191. In addition, the composite z-score was -0.0863 in test [8]; 1.58 in [9]; -0.363 in test [10]; 0.484 with Albumin (Bos taurus); 0.187 in test [12]; 0.104 in test [13]. The composite z-score in test [14] was 0.742; in [15], 2.13; in test [16], 0.66; in the test with Sam68 (KHDRBS1), 0.938; in test [17], -0.227; in test [18] it was -0.564. The molecule further displayed a z-score in test [2] of -0.754. In addition, the composite Z-score in test [11] is -0.141 (inactive).
Take `O=C1C2C=CC(C(O)c3ccc4c(c3)OCO4)N(Nc3ccccc3)C2C(=O)N1c1ccccc1` (stereo not given): the composite z-score was 1.36 in test [1]; -0.127 in [3]; 1.36 in test [4]; 0.174 in [5]; -0.0286 in test [6]; -0.0904 in [7]. Further, the composite z-score was determined as 1.69 in [8]; 0.722 in test [9]; 1.05 in test [10]; 1.01 with Albumin (Bos taurus); 0.345 in test [12]; 0.0247 in test [13]. In addition, the composite z-score is 0.468 in test [14]; 2.43 in [15]; 0.247 in test [16]; 1.29 with Sam68 (KHDRBS1); -0.0766 in test [17]; 1.13 in test [18]. This molecule returned a z-score in [2] of -0.631. The composite Z-score in test [11] was 0.348 (inactive).
For `CCOC(=O)C1=CCN(S(=O)(=O)c2ccc(C)cc2)C1c1ccccc1` (stereo not given), the composite z-score was 0.666 in [1]; 0.564 in [3]; -0.263 in test [4]; -0.197 in test [5]; -0.0346 in test [6]; 0.0204 in [7]. The composite z-score in test [8] was 0.46; in [9], 0.553; in test [10], 0.848; with Albumin (Bos taurus), 1.02; in test [12], 0.0836; in test [13], -0.0607. Besides, the composite z-score came out at 0.685 in [14]; 1.69 in test [15]; 0.709 in test [16]; 1.08 with Sam68 (KHDRBS1); 0.132 in test [17]; 1.14 in [18]. In test [2], this molecule yielded a z-score of -3.27. In addition, in test [11], the composite Z-score was 0.728 (inactive).
